The text below walks through data of PubChem BioAssay AID1578 (Sanford-Burnham Center for Chemical Genomics, 2009).

About 3,000 (1%) of roughly 290,000 compounds were called active. This is one part of a sample in which actives are shown more often than they occur. A number with no mark means an inactive call. Cut-off read from the data, not from the text of the source: active = inhibition mostly above about 36% (no sharp cut-off); inactive = mostly below about 34%.

A short description of this experiment: inhibition of NOD1-driven NF-kB reporter – cell-based, luminescence, uHTS, primary screen (AID 1578).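 Note: HEK-293T reporter cells stimulated with the NOD1 agonist gamma-tri-DAP.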 The following applies: NOD1-driven NF-kB luciferase reporter cells, at 4 µM, hits give high values.
Consider `CCOC(=O)Cn1nc(-c2ccccc2)c2ccccc2c1=O`, for which the inhibition (commonly the drop in the measured response relative to a control, in per cent) was -6.3%.
The figure for `Cc1c(C(=O)N2CCCCC2)sc(NC(=O)c2ccco2)c1C#N` is -0.9%; for `COc1cccc(-c2nc(-c3ccccn3)no2)c1` it is 65% (active).
`Cc1c(C(c2cccc(Br)c2)c2c(C)n(C)n(-c3ccccc3)c2=O)c(=O)n(-c2ccccc2)n1C`: the inhibition is -14%.
The figure for `CSc1nnc(CNS(=O)(=O)c2ccc(Cl)cc2)n1C` is -7.4%; for `Cn1ccnc1C(=O)c1ccc(N)cc1` it is -32.6%.
For `Cn1c(=S)[nH]c2[nH]c(=O)cnc2c1=O` the value was -2.8%; for `COc1cc(C2NC(=O)NC(C)=C2C(C)=O)ccc1O` (centres undefined), 7.8%; for `CCN1CCN(c2ncnc3sc(C)c(-c4ccccc4)c23)CC1`, -8.6%.
As to `Cc1ccc(-c2cn(-c3ccccc3)c(=S)[nH]2)cc1C`, the inhibition was 23.4% (active).
The figure for `Cc1oc2ccc(O)c(CN(C)C)c2c1C(=O)c1ccccc1` is -26.2%; for `O=C1N(c2ccccc2)C[C@@H]2C[C@@H](c3cccs3)N3CCC[C@@]123` it is -35.1%; for `OC(COc1ccccc1)CN1CCC(Cc2ccccc2)CC1` (centres undefined) it is -20.8%.
The figure for `Nc1c(Br)c(=O)[nH]c(=O)n1-c1ccccc1` is 6.9%; for `CC(=O)c1ccccc1NC(=O)CCCNC(=O)c1ccc(Cl)cc1` it is 17.3%; for `CCOC(=O)CS(=O)(=O)c1nc(-c2ccccc2)cc(C(F)(F)F)n1` it is 69.2% (active).
The figure for `Cc1ccc(O)c(NC(=O)CSc2ccc(Cl)cc2)c1` is 17%.
On to `Cc1ccc(C(=O)CSc2ncnc3sc4c(c23)CCCC4)cc1`, for which the inhibition was 31%.
Consider `COC(=O)CCC(=O)N(C)CC1CCCN(CCc2cccc(C(F)(F)F)c2)C1` (centres undefined), for which the inhibition was 6.2%.
Take `Clc1cccc(CN2CCc3c([nH]c4ccccc34)C2)c1`: the inhibition is 73.3% (active).
`CC/C=C/C(=O)N1CC2(CC(c3cccc(NC(=O)c4ccccc4)c3)=NO2)C[C@@H]1C(N)=O` (some centres undefined): the inhibition is 20.5%.
For `CCN(CC)CC1CCCCN1CC(=O)N1c2ccccc2C(=O)Nc2cccnc21` (centres undefined) the value was 5.4%; for `Cc1cccc(N2CCN(c3nc4nonc4nc3N3CCSCC3)CC2)n1`, -22.4%.
The figure for `Nc1nn(-c2ccccc2)c(N)c1N=Nc1ccc2c(c1)OCO2` is -68.3%; for `CC(=O)Nc1ccc(S(=O)(=O)N2CCN(c3ncccn3)CC2)cc1` it is -2%; for `CCn1c(SCC(=O)N/N=C(\C)c2ccncc2)nnc1-c1ccccc1` it is 58.5% (active).
The figure for `CC1CN(Cc2c(O)ccc3c(=O)c(-c4ccccc4)coc23)CC(C)O1` (centres undefined) is -13.3%; for `Cc1ccc(C(NC(=O)NCCCN2CCOCC2)=C(Cl)Cl)cc1F` it is 34.4%.
With `O=C(CCc1nc(-c2ccc(Cl)cc2)no1)NC1CCCCC1`, the inhibition was -5.8%.
For `CC1=C(C(=O)N2CCOCC2)C(c2ccc(-c3ccccc3)cc2)NC(=S)N1` (centres undefined) the value was -25.1%; for `Cc1cc(/C=C2\SC(=Nc3ccc(F)cc3)NC2=O)c(C)n1-c1ccc(S(N)(=O)=O)cc1`, -10.7%.
For `COCc1[nH]nc2c1C(c1ccc(OC)c(OC)c1)C(C#N)=C(N)O2` (centres undefined), the inhibition is -5.1%.
The figure for `Oc1[nH]c2ccccc2c1N=NC(=S)NCC1CCCO1` (centres undefined) is -1%; for `CC1CC(=O)N(CC(=O)NCc2ccccc2)c2ccccc2S1(=O)=O` (centres undefined) it is -32.8%.
The figure for `COCCNC(=O)c1cc2cc3ccc(OC)cc3nc2o1` is 4.6%; for `COc1cc(CNCCC2CCOC(C)(C)C2)ccc1O` (centres undefined) it is 12.4%; for `COc1ccccc1-c1nc(-c2ccccn2)no1` it is 27.3%.
The figure for `COc1cccc(NC(=S)N2c3ccccc3CC2C)c1` (centres undefined) is -26.6%.
With `Cc1cc(/C=N/N2CCN(C)CC2)c(C)n1-c1ccc(Cl)cc1`, the inhibition was -8.4%.
For `CCN1CCN(S(=O)(=O)c2cc(OCC(=O)NC3CCCCC3)c(C)cc2Cl)CC1` the value was 26.3%; for `COC1=C(OC)C(=O)C(CCCCCCCCCCO)=C(C)C1=O`, 87.7% (active).
Turning to `N#Cc1cc2c(nc1SCc1cccnc1)CCCC2`, the inhibition is -35.1%.
The figure for `COc1ccc(OCC(=O)Nc2ccc3c(c2)nc(CCN2CCCCC2)n3C)cc1` is -22.2%; for `CCn1cc(C(=O)OCC(=O)c2cc(C)n(-c3ccccc3)c2C)c(=O)c2ccc(C)nc21` it is 6.2%.
For `O=C(CSc1nnc(-c2ccccc2)n1-c1ccccc1)c1cccs1` the value was -1.9%; for `COc1ccc(-c2nnc(SCC(=O)c3cc(C)n(Cc4cccs4)c3C)o2)cc1`, -40.4%; for `Cc1ccc(S(=O)(=O)NC(C)C(=O)Nc2ccc3c(c2)OCO3)cc1` (centres undefined), -7.4%.
The figure for `Cc1cc(C)c2[nH]c(O)c(N=NC(=S)NCC3CCCO3)c2c1` (centres undefined) is -5.7%; for `CCC(C)N1C(=O)CCC1C(=O)N1CCN(c2ccccc2F)CC1` (centres undefined) it is 2.8%; for `Cc1ccc(NC(=O)c2cc3ccccc3o2)cc1S(=O)(=O)N(C)C` it is -60.5%.
Turning to `COCCn1c(C)cc(C2=NNC(=Nc3ccc(OC)cc3)SC2)c1C`, the inhibition is -3.2%.
The figure for `CC1=CC(=O)C(C(C)C)=C/C1=C(\c1cc(C(C)C)c(OP(=O)(O)O)cc1C)c1ccccc1C(=O)O` is 69.3% (active).
`COc1ccc(/C=C/C(=O)c2ccc(C(=O)/C=C/c3ccc(OC)c(OC)c3)cc2)cc1OC`: the inhibition was -4.9%.
The figure for `CCNC(=S)N(CCc1c(C)[nH]c2ccc(Cl)cc12)Cc1cccnc1` is 11.3%; for `CCOc1ccc(/C(O)=C2/C(=O)C(=O)N(c3ncccn3)C2c2ccc(C)cc2)cc1` (centres undefined) it is -0.8%; for `C(=N\Nc1nc2ccccc2[nH]1)/c1ccccn1` it is 59.4% (active).
For `O=C(c1ccco1)N(Cc1ccccc1)c1cccc([N+](=O)[O-])c1` the value was 24%.
The figure for `COc1cc(CN2CCNC(=O)C2CC(=O)N(C)CCCN2CCOCC2)cc(OC)c1` (centres undefined) is -24.5%; for `Cc1ccc(S(=O)(=O)Nc2cccc(C(=O)Nc3cc(C)ccn3)c2)cc1` it is -15.9%; for `COc1cccc(C(=O)NCc2ccc3c(c2)OCO3)c1OC` it is -33%.
Consider `CCOC(=O)c1c(C)[nH]c(C(=O)COC(=O)c2ccccn2)c1C`, for which the inhibition was 1%.
Regarding `O=C(CCCN1C(=O)/C(=C/c2cccs2)SC1=S)Nc1ccccc1O`, the inhibition was -2%.
The figure for `COc1ccc(N(C(=O)Cn2nnc(-c3ccc(F)cc3)n2)C(C)C(=O)NC2CCCC2)cc1` (centres undefined) is -22.6%.
The figure for `c1cncc(-c2nnc3sc(C4CCCCC4)nn23)c1` is -14.1%.
